The results in this text go back to the supplement of paper PMC8975748.

SMILES strings stand for the structures. Where a name gives a salt, the structure may show the parent alone.

This test deals with Saccharomyces cerevisiae BY4741 SeMeCo community. Briefly: z-score of subpopulation abundance vs DMSO median, subpopulation auxotrophic for HU; higher = larger share of this subpopulation than in DMSO controls. The note with it: 10 µM; 24 h; SM minimal medium; subpopulation (auxotrophy): HU. As for the experimental part: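 Fluorescent four-plasmid SeMeCo (self-establishing metabolically cooperating S. cerevisiae BY4741 community; plasmids pH-mRuby2, pL-mWasabi, pU-eCFP, pM-TagRFP657) was grown 24 h in minimal SM medium with each Selleck FDA-approved drug at 10 µM in 384-well plates. Cells were fixed and imaged by high-content confocal microscopy. For each auxotrophic subpopulation (and the prototroph), a z-score gives the deviation from the DMSO vehicle-control population median.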
Take `CS(=O)(=O)c1ccc([C@@H](O)[C@@H](CO)NC(=O)C(Cl)Cl)cc1` [Thiamphenicol]: the “z-score of subpopulation abundance” value came to 0.15. Regarding `CC(C(O)c1ccc(O)cc1)N1CCC(Cc2ccccc2)CC1` (stereo not given) [Ifenprodil Tartrate], the “z-score of subpopulation abundance” value is -0.43. Consider `CO/N=C(\C(=O)N[C@@H]1C(=O)N2C(C(=O)O)=C(COC(C)=O)CS[C@H]12)c1csc(N)n1` [Cefotaxime sodium], for which the “z-score of subpopulation abundance” value was -0.11. On to `NC(=O)N1c2ccccc2C=Cc2ccccc21` [Carbamazepine], for which the “z-score of subpopulation abundance” value was -0.56.

Take `N#Cc1ccc2[nH]cc(CCCCN3CCN(c4ccc5oc(C(N)=O)cc5c4)CC3)c2c1` [Vilazodone HCl]: the “z-score of subpopulation abundance” value was 0.14. `CNCc1cc(-c2ccccc2F)n(S(=O)(=O)c2cccnc2)c1` [Vonoprazan Fumarate (TAK-438)]: the “z-score of subpopulation abundance” value was -0.16. In the case of `Nc1ccc(C(=O)O)c(O)c1` [4-Aminosalicylic acid], the “z-score of subpopulation abundance” value is -3.39.

As for `CC1(C)S[C@@H]2[C@H](NC(=O)Cc3ccccc3)C(=O)N2[C@H]1C(=O)O` [Benzathine penicilline], the “z-score of subpopulation abundance” value worked out at 0.01. As to `CN1CCN(C2=Nc3ccccc3Oc3ccc(Cl)cc32)CC1` [Loxapine Succinate], the “z-score of subpopulation abundance” value worked out at 0.53.

As to `COc1ccc([C@@H]2Sc3ccccc3N(CCN(C)C)C(=O)[C@@H]2OC(C)=O)cc1` [Diltiazem HCl], the “z-score of subpopulation abundance” value is -0.1.

For `CC1=C(C(=O)O)N2C(=O)[C@@H](NC(=O)[C@H](N)c3ccccc3)[C@H]2SC1` [Cephalexin], the “z-score of subpopulation abundance” value was -0.74. The value for `CCN1CCN(C(=O)N[C@@H](C(=O)N[C@@H]2C(=O)N3[C@@H]2SC(C)(C)[C@@H]3C(=O)O)c2ccccc2)C(=O)C1=O` [Piperacillin Sodium] was -0.25; that for `CCn1cc(C(=O)O)c(=O)c2cc(F)c(N3CCNCC3)nc21` [Enoxacin] was -0.82. For `C[C@]12CC[C@@H]3c4ccc(OS(=O)(=O)O)cc4CC[C@H]3[C@@H]1CCC2=O` [Estropipate], the “z-score of subpopulation abundance” value is -0.17. On to `COc1ccnc(C[S+]([O-])c2nc3cc(OC(F)F)ccc3[nH]2)c1OC` (stereo not given) [Pantoprazole sodium], for which the “z-score of subpopulation abundance” value was 0.06. As to `O=C(Nc1ccc(Oc2ccc(Cl)cc2)c(Cl)c1)c1cc(I)cc(I)c1O` [Rafoxanide], the “z-score of subpopulation abundance” value is -0.5. Consider `Cc1nc(C)c(Cl)c(O)c1Cl` [Clopidol], for which the “z-score of subpopulation abundance” value is -0.28. On to `NC(=O)[C@@H]1CC[C@@H]2CN1C(=O)N2OS(=O)(=O)O` [Avibactam sodium], for which the “z-score of subpopulation abundance” value was -0.2. For `COCCOC(=O)C1=C(C)NC(C)=C(C(=O)OC/C=C/c2ccccc2)C1c1cccc([N+](=O)[O-])c1` (stereo not given) [Cilnidipine], the “z-score of subpopulation abundance” value came out at 0.24.

In the case of `CN1[C@@H]2CC[C@H]1C[C@@H](OC(c1ccccc1)c1ccccc1)C2` [Benztropine mesylate], the “z-score of subpopulation abundance” value was -0.54.

As to `CCn1cc(C(=O)O)c(=O)c2cc(F)c(N3CCN(C)CC3)cc21` [Pefloxacin Mesylate], the “z-score of subpopulation abundance” value was -0.36. In the case of `CCC[C@@H]1C[C@@H](C(=O)N[C@@H]([C@H]2O[C@H](SC)[C@H](O)[C@@H](O)[C@H]2O)[C@@H](C)O)N(C)C1` [Lincomycin HCl], the “z-score of subpopulation abundance” value was -0.73. For the compound `CN[C@H](CC(C)C)C(=O)N[C@H]1C(=O)N[C@@H](CC(N)=O)C(=O)N[C@H]2C(=O)N[C@H]3C(=O)N[C@H](C(=O)N[C@H](C(=O)O)c4cc(O)cc(O)c4-c4cc3ccc4O)[C@H](O)c3ccc(c(Cl)c3)Oc3cc2cc(c3O[C@@H]2O[C@H](CO)[C@@H](O)[C@H](O)[C@H]2O[C@H]2C[C@](C)(N)[C@H](O)[C@H](C)O2)Oc2ccc(cc2Cl)[C@H]1O` [Vancomycin HCl], the “z-score of subpopulation abundance” value came to 0.05. Take `COc1ccc(NS(=O)(=O)c2ccc(N)cc2)nn1` [Sulfamethoxypyridazine]: the “z-score of subpopulation abundance” value was -0.08. Take `OC1(c2ccc(Cl)c(C(F)(F)F)c2)CCN(CCCC(c2ccc(F)cc2)c2ccc(F)cc2)CC1` [Penfluridol]: the “z-score of subpopulation abundance” value was found to be 0.66. Take `Oc1c(Cl)cc(Cl)c(Cl)c1Cc1c(O)c(Cl)cc(Cl)c1Cl` [Hexachlorophene]: the “z-score of subpopulation abundance” value was found to be 4.22.

Turning to `COc1cc(NC(C)CCCN)c2ncccc2c1` (stereo not given) [Primaquine Diphosphate], the “z-score of subpopulation abundance” value is -1.2. The result for `O=C(Cn1cnnn1)N[C@@H]1C(=O)N2C(C(=O)O)=C(CSc3nncs3)CS[C@H]12` [Ceftezole sodium] reads 0.45; that for `Clc1ccc(CCC(Cn2ccnc2)Sc2c(Cl)cccc2Cl)cc1` (stereo not given) [Butoconazole], 7.63. The result for `NC(=O)c1cnccn1` [Pyrazinamide] reads -0.29; that for `CCC(=O)Oc1ccc2c(c1)CCC1C2CCC2(C)C(OC(=O)CC)CCC12` (stereo not drawn) [Estradiol dipropionate(17-Beta-Estradiol-3,17-Dipropionate)], 0.2; that for `NC[C@H]1O[C@H](O[C@H]2[C@H](O)[C@@H](O[C@H]3O[C@H](CO)[C@@H](O)[C@H](N)[C@H]3O)[C@H](N)C[C@@H]2N)[C@H](O)[C@@H](O)[C@@H]1O` [Kanamycin sulfate], -0.5. The value for `O=C(N[C@H](CO)[C@H](O)c1ccc([N+](=O)[O-])cc1)C(Cl)Cl` [Chloramphenicol] was 0.66; that for `COc1ccc2c(c1)c(CC(=O)O)c(C)n2C(=O)c1ccc(Cl)cc1` [Indomethacin] was -0.04; that for `Cc1ncc([N+](=O)[O-])n1CCO` [Metronidazole] was -0.14. For the compound `CCCCN(CCCC)CC(O)c1cc(Cl)cc2c1-c1ccc(Cl)cc1/C2=C/c1ccc(Cl)cc1` (stereo not given) [Lumefantrine], the “z-score of subpopulation abundance” value is 0.43. Turning to `CCCCCCCCCCCCCCCCOP(=O)([O-])OCC[N+](C)(C)C` [Miltefosine], the “z-score of subpopulation abundance” value came out at 1.54. For `CC1=C(C(=O)OCCN(Cc2ccccc2)c2ccccc2)C(c2cccc([N+](=O)[O-])c2)C(P2(=O)OCC(C)(C)CO2)=C(C)N1` (stereo not given) [Efonidipine], the “z-score of subpopulation abundance” value was 1.86. Take `COc1ccnc(C[S+]([O-])c2nc3cc(OC(F)F)ccc3[nH]2)c1OC` (stereo not given) [Pantoprazole]: the “z-score of subpopulation abundance” value came out at 0.3. Turning to `COc1cccc(CCc2ccccc2OCC(CN(C)C)OC(=O)CCC(=O)O)c1` (stereo not given) [Sarpogrelate hydrochloride], the “z-score of subpopulation abundance” value is -0.27.
